TIM10 inh = growth inhibitors of TIM10 yeast strain | S. cerevisiae TIM10 strain growth, BacTiter-Glo luminescence, 24 h | hit rate 1.4% among 330,000 | inhibition, % at 10 µM;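 active = inhibition of 40% or more at the single tested concentration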;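 also: wild-type TIM10 isogenic control strain grown at permissive 25 °C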
NALP1 inh = NALP1 inhibition. S. cerevisiae NALP1/ASC/caspase-1 growth, X-gal OD620, 72 h. inhibition, % at 10 µM. AID 2071. hit rate 0.61% among 280,000; in the data active = inhibition mostly above about 24%, no sharp cut-off; inactive = mostly below about 32%
tim23-1 inh = inhibits growth of tim23-1 mutant yeast. S. cerevisiae tim23-1 growth, BacTiter-Glo luminescence, 24 h. inhibition, % at 20 µM. hit rate 1.3% among 330,000. AID 463212;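 active = growth inhibition of the mutant yeast at or above 50%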;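 also: temperature-sensitive mutant grown at 25 °C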
tim10-1 inh = tim10-1 yeast growth inhibition; S. cerevisiae tim10-1 ts strain growth, BacTiter-Glo, 24 h; inhibition, % at 20 µM; hit rate 2.2% among 330,000; AID 463190;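 active = inhibition of at least 40%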;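 also: mutant grown at 25 °C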
NALP3 yeast inh = blocks the NALP3 inflammasome reconstituted in yeast; Yeast reconstituted NLRP3/ASC/caspase-1, beta-gal luminescence, 24 h; inhibition, % at 10 µM; hit rate 0.39% among 330,000; AID 2825;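 active = inhibition of 50% or more; inactive = inhibition below 50%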
tim10 confirm = confirmation of TIM10 yeast growth inhibitors | shares compounds with TIM10 inh | S. cerevisiae tim10 strain growth, BacTiter-Glo luminescence, 24 h | inhibition, % at 10 µM | hit rate 63% among 4,600 | AID 463215;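 active = inhibition of yeast growth at or above a set limit in either of two replicates at 10 µM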; also: this counterscreen used the strain with wild-type TIM10
Of the large screens only hits and unclear results are named; the others gave an inactive call (follow-up assays come after a bar, where shown). Shown are actives, neighbours in structure and some others; about 4% of the full set was active somewhere.

Cc1onc(-c2ccccc2)c1C(=O)OCc1nnc(-c2ccccc2)o1	none (no result: NALP1 inh)
CCOc1ccc(Nc2nc3ccccc3n2C)cc1	none (no result: NALP1 inh)
O=C(CSc1nc(-c2cccs2)cc(C(F)(F)F)n1)Nc1cc(OCC(F)(F)C(F)F)cc([N+](=O)[O-])c1	none
CCOC(=O)CC1=NN(c2ccccc2)C(=O)/C1=C\c1ccc(OC)cc1OC	TIM10 inh 47.9 | tim10 confirm inactive
O=C(CCC1CCCCC1)NC1CCCCC1	none (no result: NALP1 inh)
Cc1cc(C(=O)CCl)c(C)n1Cc1ccco1	TIM10 inh 46.1 | tim10 confirm 33.9
CCN(CC)S(=O)(=O)c1ccc(N/N=C(\C)c2ccc(OC)cc2O)nc1	TIM10 inh 41.6 (no result: NALP1 inh) | tim10 confirm 39.5
Cc1cccc(NC(=O)COC(=O)c2ccc([N+](=O)[O-])o2)c1C	none
CC(NC(=O)CSc1ncccc1C(=O)O)C1CC2CCC1C2 (centres undefined)	none
COc1c2c(cc3oc(CO[C@@H]4O[C@H](CO)[C@@H](O)[C@H](O)[C@H]4O)cc(=O)c13)O[C@H](C(C)(C)O)C2	none (no result: NALP1 inh)
Cc1cc(C)c(S(=O)(=O)c2ccccc2)c(OC(=O)c2c(F)cccc2F)n1	none
C=CCNC(=S)N/N=C/c1ccc(C(F)(F)F)cc1	TIM10 inh 40.4 | tim10 confirm inactive
Cc1ccc(NC(=S)NCCC(c2ccccc2)c2ccccc2)c(C)c1	TIM10 inh 49 | tim10 confirm 33
CC(C)(C)c1ccc(-c2nc(N)nc(N)n2)cc1	none (no result: NALP1 inh)
Cc1cccc(N2C(=O)C3C4CC(=O)C(c5ccccc54)C3C2=O)c1C (centres undefined)	none
COc1cccc(C(=O)NC2CC(C)(C)NC(C)(C)C2)c1OC	TIM10 inh 61 | tim10 confirm inactive
COc1ccc(/C=N/Nc2ncnc3scc(-c4ccccc4)c23)cc1OC	TIM10 inh 58 | tim10 confirm 44
Cc1ccccc1N1CCN(C(=O)c2ccc(Oc3ccc(C(F)(F)F)cn3)cc2)CC1	TIM10 inh 47.2 | tim10 confirm 42.8
COc1ccc(C(=O)N/N=C(\N)c2cc3ccccc3oc2=O)cc1	none
CC1CC(C)CN(C(=O)CCCn2c(=S)[nH]c3ccccc3c2=O)C1 (centres undefined)	TIM10 inh 43.1 | tim10 confirm inactive
CN(C)/C=C(/C(=O)c1ccccc1)n1cncn1	none
O=C(Nc1ccccc1-c1ccccc1)C12CC3CC(CC(C3)C1)C2	TIM10 inh 50 | tim10 confirm 39
c1nc(CCO[C@H]2CCCCO2)cc2cc3c(cc12)OCO3	none (no result: NALP1 inh)
S=C(NCc1ccc(Cl)cc1)Nc1ccccc1	TIM10 inh 41.6 | tim10 confirm inactive
N/C(=N\NC(=O)c1ccccc1)c1cc2ccccc2oc1=O	TIM10 inh 48 | tim10 confirm inactive
c1ccc(OCCOCCN2CCN(C(c3ccccc3)c3ccccc3)CC2)cc1	TIM10 inh 43 | tim10 confirm inactive
C/C(CC(=O)Nc1ccc(Cl)c(C(F)(F)F)c1)=N\NC(=O)c1cccc(O)c1	none
CN(CC(=O)Nc1ccc(S(=O)(=O)N2CCCC2)cc1)CC(=O)Nc1ccc(F)c(F)c1F	none
C/C(=N\OC(=O)Nc1ccc(Cl)cc1)c1ncc(C(F)(F)F)cc1N1CCOCC1	none
COc1ccc(-n2c(=O)/c(=C\c3cccs3)s/c2=C(/C#N)C(=O)N2CCN(C)CC2)cc1	none
COc1cccc(/C=N/NC(N)=S)c1OCc1cccc(Cl)c1	TIM10 inh 45.6 | tim10 confirm 47.8
O=C(Nc1ccc(Cl)cc1)Nc1cccc2nsnc12	none
COc1ccc(CNC(=S)Nc2ccccc2-c2ccccc2)cc1	TIM10 inh 48 | tim10 confirm inactive
Cc1cc(Nc2ccc(F)c(F)c2)nc(-c2ccccc2O)n1	none
O=S(=O)(Nc1cc(Cl)ccc1N1CCCCC1)c1cccs1	TIM10 inh 40 | tim10 confirm inactive
Cc1ccc(Cn2cnc3ccccc32)cc1C	TIM10 inh 40 | tim10 confirm inactive
COc1ccccc1-c1nnc(SCC(=O)c2ccc(C3CCCCC3)cc2)n1Cc1ccco1	none
CN(CC(=O)Nc1ccc(S(=O)(=O)N2CCOCC2)cc1)Cc1ccc(F)cc1	none (no result: NALP1 inh)
Cn1cc(C(=O)NS(=O)(=O)Nc2ccc(Br)cn2)c2ccccc21	none

From PubChem
